These sequences were tested against VEGF-A121 (Homo sapiens, UniProt P15692 SEQ:1-121) (assay: competition; TR-FRET). Conditions: tags: glycan-biotinylated for SPR/FRET/AlphaLISA; Acro BioSystems, Biolegend; chain copies: 2 (stated); ssRNA; all G 2'-F; A,C,U 2'-OMe; 5' C6NH2; 3' idT.
Experimental: Briefly, for competition TR-FRET, 2-fold dilutions of thermally equilibrated aptamers were made in TR-FRET Buffer (50 mM MOPS, pH 7.4, 125 mM NaCl, 5 mM KCl, 50 μM CHAPS, 0.1 mg/mL BSA, 1 mM CaCl₂, and 1 mM MgCl₂). 5 μL of aptamer or control solution was added to a 15 μL mix of glycan biotinylated […] (5 nM final), ALEXA FLUOR® 647-labeled Aptamer (30 nM final), and Streptavidin-Eu (Perkin Elmer; 2.5 nM final) in a black wall low volume 384 well plate (Greiner). For control, 5 μl of 1000-fold excess of unlabeled parent aptamer or 5 μl TR-FRET buffer alone was added to the mix of ALEXA FLUOR® 647-labeled aptamer, biotin-VEGF-A, and Streptavidin-Eu. The plate was covered with a plate seal and subsequently incubated in the dark for 1 hour at room temperature. The plate was read on a Biotek CYTATION™ 5 plate reader. Samples were excited at 330 nm and fluorescent values were collected at 665 nm. Data analysis was performed by subtracting the background value and plotting as percent inhibition, normalized to baseline in the absence of competitor. The values were fit by [Inhibitor] vs. response-Variable slope (four parameters) using GraphPad Prism Version 7.0 and then normalized to aptamer control to obtain an IC₅₀ relative to parent aptamer. Data is presented as log values of relative IC₅₀.
Activity of each of these variants were tested using a time resolved competition TR-FRET assay, as described in Example 7, in which a labeled parent was competed with increasing concentrations of unlabeled variants for binding to VEGF-A₁₂₁.

Sequence of VEGF-A121 (P15692 other isoform, or with tags, fused parts or gaps): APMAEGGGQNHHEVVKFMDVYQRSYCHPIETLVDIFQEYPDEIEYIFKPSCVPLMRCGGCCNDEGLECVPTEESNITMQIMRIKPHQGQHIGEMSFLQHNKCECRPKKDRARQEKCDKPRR

Sequence | binding signal
AGGCCGCCUCCGUGCGGAGGGGUUUCAUUAUCCCGUUUGGCGGCUU | 4 fold worse IC50 vs Aptamer 26
AGGCCGCCUCCGCGCGGACCGGUUUCAUUACCGGGUUUGGCGGCUU | ~9 fold worse IC50 vs Aptamer 26
AGGCCGCCUCCGCGCGGAGGGGUUCAUAUCCCGUUUGGCGGCUU | ~8 fold worse IC50 vs Aptamer 26
AGGCCGCCUCCGCGCGGAGAGGGUUCAUUCCCUCGUUUGGCGGCUU | ~9 fold worse IC50 vs Aptamer 26
AGGCCGCCUCCGCGCGGAGAGGUUUCAUUAUCUCGUUUGGCGGCUU | ~7 fold worse IC50 vs Aptamer 26
